According to PubChem BioAssay (NCATS):
Results filed as inconclusive are left out. Where a call stands in place of a potency, no number is given. The source made the active and inactive calls. Calls come from the whole dose curve; as a rule, active = well fitted curve in the direction sought with a large enough effect; inconclusive = small, poorly fitted or top-dose-only effect, or another doubt; inactive = no such curve, though single readings can be large; an effect the other way counts as inactive or inconclusive.

Columns and labels:
[1] = Quantitative High-Throughput drug screen in 47 multiple myeloma cell lines against the NCATS MIPE library collection: KMM1_JCRB cell viability assay (AID 1918960); note: nearly all actives have a fitted effect of over 30% in size; note: potency is the fitted concentration of half-maximal effect
Summary of the method: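 Luminescence from CellTiter-Glo, taken after 5 min at room temperature, reports cellular ATP as viability. Cells (500 per well) had been treated 48 h at 37 °C with MIPE 4.0 compounds, scaled between DMSO and medium-only controls.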

[2] = Quantitative High-Throughput drug screen in 47 multiple myeloma cell lines against the NCATS MIPE library collection: JIM1_ECACC cell viability assay (AID 1918964; note: potency is the fitted concentration of half-maximal effect)
Summary of the method: (§1)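 Relative luminescence from CellTiter-Glo served as the viability signal, referenced to DMSO-treated (100%) and cell-free medium (0%) controls. Treatment lasted 48 hours at 37C with 500 cells per well.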

[3] = Quantitative High-Throughput drug screen in 47 multiple myeloma cell lines against the NCATS MIPE library collection: INA6_PLB cell viability assay (AID 1918965; note: nearly all actives have a fitted effect of over 55% in size; note: potency is the fitted concentration of half-maximal effect)
Summary of the method: (§2)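 We plated 500 myeloma cells per well, pinned in MIPE 4.0 compounds, and incubated for 48 hours at 37C. ATP was then quantified with CellTiter-Glo, with DMSO and media-only wells defining 100% and 0%.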

[4] = Quantitative High-Throughput drug screen in 47 multiple myeloma cell lines against the NCATS MIPE library collection: Karpas25_ECACC cell viability assay (AID 1918968; note: nearly all actives have a fitted effect of over 35% in size; note: potency is the fitted concentration of half-maximal effect)
Summary of the method: as §1

[5] = Quantitative High-Throughput drug screen in 47 multiple myeloma cell lines against the NCATS MIPE library collection: KMS27_JCRB cell viability assay (AID 1918970); note: nearly all actives have a fitted effect of over 30% in size; note: potency is the fitted concentration of half-maximal effect
Summary of the method: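 CellTiter-Glo luminescence after 48 h drug exposure at 37 °C; 500 cells/well, 1536-well format, pin-tool compound addition; DMSO = 100%, media-only = 0% viability.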

[6] = Quantitative High-Throughput drug screen in 47 multiple myeloma cell lines against the NCATS MIPE library collection: KMS12PE_JCRB cell viability assay (AID 1918972); note: nearly all actives have a fitted effect of over 30% in size; note: potency is the fitted concentration of half-maximal effect
Summary of the method: as §2

[7] = Quantitative High-Throughput drug screen in 47 multiple myeloma cell lines against the NCATS MIPE library collection: KMS26_JCRB cell viability assay (AID 1918975); note: nearly all actives have a fitted effect of over 45% in size; note: potency is the fitted concentration of half-maximal effect
Summary of the method: (§3)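 Luminescent ATP measurement with CellTiter-Glo gives viability, scaled between DMSO-only wells (100%) and media-only wells (0%). Cells, 500 per well, faced library compounds for 48 hours at 37C.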

[8] = Quantitative High-Throughput drug screen in 47 multiple myeloma cell lines against the NCATS MIPE library collection: MOLP8_DSMZ cell viability assay (AID 1918977); note: nearly all actives have a fitted effect of over 45% in size
Summary of the method: (§4)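 Plated at 500 cells per well, myeloma lines received MIPE 4.0 compounds by pin tool. Following 48 h culture at 37 °C, CellTiter-Glo luminescence gave viability relative to DMSO and media-only controls.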

[9] = Quantitative High-Throughput drug screen in 47 multiple myeloma cell lines against the NCATS MIPE library collection: OCIMY1_PLB cell viability assay (AID 1918979); note: nearly all actives have a fitted effect of over 35% in size
Summary of the method: as §4

[10] = Quantitative High-Throughput drug screen in 47 multiple myeloma cell lines against the NCATS MIPE library collection: MM1S_ATCC cell viability assay (AID 1918980); note: nearly all actives have a fitted effect of over 45% in size; note: potency is the fitted concentration of half-maximal effect
Summary of the method: as §4

[11] = Quantitative High-Throughput drug screen in 47 multiple myeloma cell lines against the NCATS MIPE library collection: MM1R_ATCC cell viability assay (AID 1918981); note: nearly all actives have a fitted effect of over 35% in size; note: potency is the fitted concentration of half-maximal effect
Summary of the method: as §4

[12] = Quantitative High-Throughput drug screen in 47 multiple myeloma cell lines against the NCATS MIPE library collection: JIM3_ECACC cell viability assay (AID 1918963; note: nearly all actives have a fitted effect of over 35% in size; note: potency is the fitted concentration of half-maximal effect)
Summary of the method: (§5)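 Primary qHTS used for cherry-picking: cells at 500/well, library compounds for 48 h (37C, 5% CO2), luminescent ATP assay.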

[13] = Quantitative High-Throughput drug screen in 47 multiple myeloma cell lines against the NCATS MIPE library collection: NCIH929_DSMZ cell viability assay (AID 1918978); note: nearly all actives have a fitted effect of over 35% in size; note: potency is the fitted concentration of half-maximal effect
Summary of the method: as §4

[14] = Quantitative High-Throughput drug screen in 47 multiple myeloma cell lines against the NCATS MIPE library collection: JJN3_DSMZ cell viability assay (AID 1918966; note: nearly all actives have a fitted effect of over 50% in size; note: potency is the fitted concentration of half-maximal effect)
Summary of the method: as §1

[15] = Quantitative High-Throughput drug screen in 47 multiple myeloma cell lines against the NCATS MIPE library collection: H1112_PLB cell viability assay (AID 1918967; note: nearly all actives have a fitted effect of over 30% in size; note: potency is the fitted concentration of half-maximal effect)
Summary of the method: as §1

[16] = Quantitative High-Throughput drug screen in 47 multiple myeloma cell lines against the NCATS MIPE library collection: KHM11_PLB cell viability assay (AID 1918962); note: nearly all actives have a fitted effect of over 35% in size; note: potency is the fitted concentration of half-maximal effect
Summary of the method: as §5

[17] = Quantitative High-Throughput drug screen in 47 multiple myeloma cell lines against the NCATS MIPE library collection: KMS12BM_JCRB cell viability assay (AID 1918971)
Summary of the method: as §3

[18] = Quantitative High-Throughput drug screen in 47 multiple myeloma cell lines against the NCATS MIPE library collection: KMS20_JCRB cell viability assay (AID 1918973); note: nearly all actives have a fitted effect of over 45% in size; note: potency is the fitted concentration of half-maximal effect
Summary of the method: as §1

[19] = Quantitative High-Throughput drug screen in 47 multiple myeloma cell lines against the NCATS MIPE library collection: MMM1_PLB cell viability assay (AID 1918976)
Summary of the method: as §4

[20] = Quantitative High-Throughput drug screen in 47 multiple myeloma cell lines against the NCATS MIPE library collection: Karpas417_ECACC cell viability assay (AID 1918961); conditions: Karpas417 myeloma viability, CellTiter-Glo ATP luminescence, 48 h; viability (% of DMSO): at 45.8 µM (top of the series); note: potency is the fitted concentration of half-maximal effect
Summary of the method: as §2

C[C@@H](c1ncncc1F)[C@](O)(Cn1cncn1)c1ccc(F)cc1F
Potency [1]: inactive | Potency [2]: inactive | Potency [3]: inactive | Potency [4]: inactive | Potency [5]: inactive | Potency [6]: inactive | Potency [7]: inactive | Potency [8]: inactive | Potency [9]: inactive | Potency [10]: inactive | Potency [11]: inactive

OC(CN1CCN(c2cccc(Cl)c2)CC1)C(c1ccccc1)c1ccccc1 (stereo not given)
Potency [1]: inactive | Potency [12]: inactive | Potency [8]: inactive | Potency [13]: inactive | Potency [10]: 5.26 µM (active)

CCCCCCCCCCCCCCCCCCCCCCO
Potency [1]: inactive | Potency [3]: inactive | Potency [14]: inactive | Potency [15]: inactive | Potency [4]: inactive | Potency [6]: inactive | Potency [8]: inactive | Potency [9]: inactive | Potency [11]: inactive

Cc1cc(Cl)ccc1OCCCC(=O)NO
Potency [16]: 11.8 µM (active) | Potency [12]: 9.35 µM (active) | Potency [3]: 7.43 µM (active) | Potency [14]: 0.372 µM (active) | Potency [15]: 7.43 µM (active) | Potency [4]: 2.96 µM (active) | Potency [5]: 3.32 µM (active) | Potency [17]: 16.6 µM (active) | Potency [6]: 14.8 µM (active) | Potency [18]: 4.18 µM (active) | Potency [7]: 8.33 µM (active) | Potency [19]: 2.64 µM (active) | Potency [8]: inactive | Potency [13]: 2.64 µM (active) | Potency [10]: 1.18 µM (active) | Potency [11]: 23.5 µM (active)

O=C(O)CCNC(=O)c1ccc(N=Nc2ccc(O)c(C(=O)O)c2)cc1
Potency [1]: inactive | Potency [3]: inactive | Potency [15]: inactive | Potency [4]: 0.0037 µM (active) | Potency [5]: inactive | Potency [6]: inactive | Potency [13]: inactive | Potency [9]: inactive | Potency [10]: 8.33 µM (active) | Potency [11]: inactive

Clc1ccc(C(Cn2ccnc2)OCc2ccc(Sc3ccccc3)cc2)c(Cl)c1 (stereo not given)
Potency [1]: 20.9 µM (active) | Potency [2]: 20.9 µM (active) | Potency [3]: 26.4 µM (active) | Potency [4]: 18.7 µM (active) | Potency [17]: 26.4 µM (active) | Potency [6]: 18.7 µM (active) | Potency [19]: 23.5 µM (active) | Potency [10]: 18.7 µM (active) | Potency [11]: 26.4 µM (active)

C[C@@H](N)C1CCC(C(=O)Nc2ccncc2)CC1 (stereo not given in full)
Potency [1]: inactive | Potency [3]: 18.7 µM (active) | Potency [14]: inactive | Potency [15]: 14.8 µM (active) | Potency [4]: 26.4 µM (active) | Potency [18]: inactive | Potency [8]: inactive | Potency [10]: inactive | Potency [11]: inactive

Clc1ccc(C(Cn2ccnc2)OCc2ccsc2Cl)c(Cl)c1 (stereo not given)
Potency [20]: 18.7 µM (active) | Potency [3]: 26.4 µM (active) | Potency [14]: inactive | Potency [4]: 20.9 µM (active) | Potency [6]: 18.7 µM (active) | Potency [7]: inactive

CC(C)Oc1ccc2c(=O)c(-c3ccccc3)coc2c1
Potency [16]: inactive | Potency [12]: inactive | Potency [2]: inactive | Potency [15]: inactive | Potency [5]: inactive | Potency [19]: 18.7 µM (active) | Potency [10]: 13.2 µM (active) | Potency [11]: inactive

Cc1cccc(CN2CCN(C(c3ccccc3)c3ccc(Cl)cc3)CC2)c1 (stereo not given)
Potency [20]: inactive | Potency [2]: inactive | Potency [3]: 16.6 µM (active) | Potency [14]: 23.5 µM (active) | Potency [15]: 23.5 µM (active) | Potency [4]: 23.5 µM (active) | Potency [17]: 26.4 µM (active) | Potency [18]: 6.62 µM (active) | Potency [19]: 20.9 µM (active) | Potency [10]: 20.9 µM (active)

O=C(CCc1ccc(O)cc1)c1c(O)cc(O)cc1O
Potency [20]: 0.132 µM (active) | Potency [16]: 0.059 µM (active) | Potency [3]: 0.418 µM (active) | Potency [15]: 0.148 µM (active) | Potency [4]: 0.187 µM (active) | Potency [17]: 0.332 µM (active) | Potency [7]: 0.166 µM (active) | Potency [19]: 0.132 µM (active) | Potency [11]: 0.148 µM (active)

CCCS(=O)c1ccc2nc(NC(=O)OC)[nH]c2c1 (stereo not given)
Potency [1]: inactive | Potency [2]: inactive | Potency [14]: 11.8 µM (active) | Potency [5]: inactive | Potency [17]: 20.9 µM (active) | Potency [7]: 10.5 µM (active) | Potency [13]: inactive

Oc1ccc(OCc2ccccc2)cc1
Potency [20]: inactive | Potency [12]: inactive | Potency [2]: inactive | Potency [15]: inactive | Potency [4]: inactive | Potency [6]: inactive | Potency [19]: 5.9 µM (active) | Potency [9]: inactive | Potency [10]: inactive | Potency [11]: inactive

Cc1nc(Nc2ncc(C(=O)Nc3c(C)cccc3Cl)s2)cc(N2CCN(CCO)CC2)n1
Potency [1]: 1.05 µM (active) | Potency [3]: 0.0833 µM (active) | Potency [14]: 3.32 µM (active) | Potency [4]: 0.332 µM (active) | Potency [6]: 0.372 µM (active) | Potency [18]: 0.332 µM (active)

N=C(N=C(N)N)N1CCOCC1
Potency [1]: inactive | Potency [2]: inactive | Potency [3]: inactive | Potency [15]: inactive | Potency [5]: inactive | Potency [6]: inactive | Potency [18]: inactive | Potency [9]: inactive | Potency [10]: 10.5 µM (active)

COc1cc(OC)c(C(=O)CCCN2CCCC2)c(OC)c1
Potency [20]: inactive | Potency [16]: inactive | Potency [12]: inactive | Potency [14]: 0.059 µM (active) | Potency [15]: inactive | Potency [4]: inactive | Potency [6]: inactive | Potency [8]: inactive | Potency [9]: inactive | Potency [10]: 16.6 µM (active) | Potency [11]: inactive
